Several values for one entry are separate records, joined by “and”; a condition that tells them apart may be missing. Equal entries are not always repeated. About 83,000 compounds went through this panel and 20% of them were active in at least one assay; those are over-represented in the sample as a whole.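 In brief: 96-well plates, 48 h treatment, single concentration, percent growth endpoint.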 Some structures have more than one record in an assay (separate samples or runs), and their calls can disagree. Activity calls are given as the source filed them. Rule for the calls: active = growth percent below 10; inactive = the rest.

Experimental findings from PubChem BioAssay (NCI) are described below.

Holding throughout (experiment): NCI-60 one-dose screen, 48 h (100 = growth as untreated, 0 = no growth, -100 = all killed)
In one assay the test system is DU-145 prostate. The conditions noted are these: 10 µM.
The next assay has as its system K-562 leukemia. To be noted: 10 µM.
A further assay concerns MALME-3M melanoma. The conditions noted are these: 10 µM.
A further assay deals with RXF 393 renal. To be noted: 10 µM.
A further assay concerns SF-268 CNS. The conditions noted are these: 10 µM.
The next assay relates to SF-295 CNS. To be noted: 10 µM.
A further assay has as its system SF-539 CNS. To be noted: 10 µM.
For the next assay, the system named is UACC-257 melanoma. The conditions noted are these: 10 µM.
Another assay deals with M14 melanoma. The conditions noted are these: 10 µM.
The test system of a further assay is HCT-15 colon. To be noted: 10 µM.
The next assay has as its system HT29 colon. To be noted: 10 µM.
A further assay has as its system SNB-75 CNS. The conditions noted are these: 10 µM.
For a further assay, the system named is U251 CNS. To be noted: 10 µM.
A further assay concerns PC-3 prostate. To be noted: 10 µM.
The test system of another assay is SK-MEL-5 melanoma. To be noted: 10 µM.
The next assay relates to UACC-62 melanoma.
The test system of the next assay is LOX IMVI melanoma. The conditions noted are these: 10 µM.
A further assay has as its system SK-MEL-28 melanoma. To be noted: 10 µM.
The subject of the next assay is MDA-MB-231 breast. The conditions noted are these: 10 µM.
Another assay has as its system SNB-19 CNS. The conditions noted are these: 10 µM.

On to `C#CCN(Cc1ccc2nc(N)[nH]c(=O)c2c1)c1ccc(C(=O)NC(CCC(=O)O)C(=O)O)cc1` (configuration not stated), for which the growth in the assay with DU-145 prostate was 48.6% (inactive); in the assay on K-562 leukemia, 58.9% (inactive); in the assay with MALME-3M melanoma, 86.8% (inactive); in the assay with RXF 393 renal, 72.9% (inactive); in the assay with SF-268 CNS, 70.4% (inactive); in the assay on SF-295 CNS, 99.5% (inactive). The growth in the assay with SF-539 CNS is 0.195% (active); with UACC-257 melanoma, 92.1% (inactive); in the assay on M14 melanoma, 44.7% (inactive); in the assay on HCT-15 colon, 65.5% (inactive); with HT29 colon, 62.5% (inactive); in the assay on SNB-75 CNS, 86.5% (inactive). Also, the growth with U251 CNS is 89.2% (inactive); in the assay with PC-3 prostate it was 64.6% (inactive); with SK-MEL-5 melanoma, 100% (inactive); with UACC-62 melanoma (10 µM) it was 81.6% (inactive); with LOX IMVI melanoma it was 16% (inactive); with SK-MEL-28 melanoma, 95.2% (inactive).

Regarding `COc1ccc(C(=O)C(CN(C)C)CN(C)C)cc1`, the growth in the assay with DU-145 prostate was 56.9% (inactive); in the assay with K-562 leukemia, -19.4% (active); with MALME-3M melanoma, -70.7% (active); in the assay with MDA-MB-231 breast, 104% (inactive); with RXF 393 renal, 63.9% (inactive); with SF-268 CNS it was 96.5% (inactive). Also, the growth is 102% (inactive) with SF-295 CNS; 96.3% (inactive) in the assay with SF-539 CNS; 73.1% (inactive) with UACC-257 melanoma; 52% (inactive) in the assay with M14 melanoma; 46.6% (inactive) in the assay on HCT-15 colon; -77.3% (active) with HT29 colon. In addition, the growth in the assay with SNB-75 CNS was 76.4% (inactive); in the assay on SNB-19 CNS it was 103% (inactive); with U251 CNS, 102% (inactive); in the assay with PC-3 prostate it was 89.6% (inactive); with SK-MEL-5 melanoma it was 101% (inactive); with UACC-62 melanoma (10 µM), 73.4% (inactive). For the same compound, the growth was 82.4% (inactive) in the assay on LOX IMVI melanoma and 83.1% (inactive) in the assay on SK-MEL-28 melanoma.

Consider `Cc1ccc(Sc2ccccc2N)cc1`, for which the growth in the assay on DU-145 prostate was 6.34% (active); in the assay on K-562 leukemia, 108% (inactive); with MALME-3M melanoma it was 116% (inactive); in the assay with MDA-MB-231 breast, 102% (inactive); with RXF 393 renal, 67.4% (inactive); in the assay on SF-268 CNS, 98.1% (inactive). Besides, the growth was 88.8% (inactive) in the assay with SF-295 CNS; 114% (inactive) with SF-539 CNS; 98.5% (inactive) in the assay with UACC-257 melanoma; 99.5% (inactive) in the assay with M14 melanoma; 21.2% (inactive) with HCT-15 colon; 26.1% (inactive) in the assay with HT29 colon. Further, the growth in the assay on SNB-75 CNS was 122% (inactive); in the assay on SNB-19 CNS it was 95.6% (inactive); with U251 CNS it was 84.3% (inactive); in the assay with PC-3 prostate it was 74.4% (inactive); with SK-MEL-5 melanoma, 91.8% (inactive); in the assay on UACC-62 melanoma (10 µM), 90.2% (inactive). In addition, the growth was 76.1% (inactive) with LOX IMVI melanoma and 118% (inactive) in the assay on SK-MEL-28 melanoma.

`COc1cc([C@@H]2c3cc4c(cc3[C@@H](Nc3ccc(NC(=O)c5cc([N+](=O)[O-])cn5C)cc3)[C@H]3COC(=O)[C@H]23)OCO4)cc(OC)c1O`: the growth in the assay with UACC-62 melanoma (100 µM) is -35.1% (active).

`O=[N+]([O-])c1cc[n+]([O-])cc1`: the growth in the assay on DU-145 prostate is 120% (inactive); in the assay on K-562 leukemia, 117% (inactive); in the assay with MALME-3M melanoma it was 101% (inactive); in the assay on MDA-MB-231 breast it was 95.9% (inactive); in the assay with RXF 393 renal it was 114% (inactive); in the assay with SF-268 CNS, 107% (inactive). The growth with SF-295 CNS is 101% (inactive); in the assay with SF-539 CNS, 122% (inactive); in the assay with UACC-257 melanoma, 76.5% (inactive); with M14 melanoma, 113% (inactive); with HCT-15 colon, 112% (inactive); with HT29 colon, 105% (inactive). Also, the growth with SNB-19 CNS is 88.5% (inactive); in the assay with U251 CNS, 111% (inactive); in the assay on PC-3 prostate, 101% (inactive); with SK-MEL-5 melanoma it was 95% (inactive); with UACC-62 melanoma (10 µM) it was 91.1% (inactive); in the assay on LOX IMVI melanoma, 96.3% (inactive). Also, the growth with SK-MEL-28 melanoma was 115% (inactive).

Take `CN(C)CCOC1(Cc2ccc(Cl)cc2Cl)CCC(C(C)(C)C)CC1` (configuration not stated): the growth in the assay with DU-145 prostate was 22.7% (inactive) and 7.69% (active); in the assay with K-562 leukemia, -37.2% (active) and -48.5% (active); with MALME-3M melanoma it was -48.2% (active) and -65.3% (active); with MDA-MB-231 breast it was 7.18% (active) and -26.3% (active); in the assay on RXF 393 renal, 30.2% (inactive) and -32.5% (active); in the assay with SF-268 CNS, 46.1% (inactive) and 34.9% (inactive). Moreover, the growth with SF-295 CNS is -44% (active) and -69.9% (active); with SF-539 CNS it was 39.7% (inactive) and 46.6% (inactive); in the assay on UACC-257 melanoma, -33.6% (active) and 2.54% (active); with M14 melanoma, -34.4% (active) and -59.1% (active); in the assay on HCT-15 colon, -11.2% (active) and -80.3% (active); in the assay with HT29 colon, -37.7% (active) and -58.6% (active). Besides, the growth in the assay on SNB-75 CNS was 47.1% (inactive) and 44.2% (inactive); with SNB-19 CNS, 15.5% (inactive) and -25.9% (active); in the assay with U251 CNS, -95.2% (active) and -100% (active); with PC-3 prostate it was 40.8% (inactive) and 35.7% (inactive); in the assay with SK-MEL-5 melanoma it was 10.2% (inactive) and -63.9% (active); with UACC-62 melanoma (10 µM) it was -26% (active) and -56.2% (active). For the same compound, the growth is -100% (active) with LOX IMVI melanoma; -58.7% (active) and -50% (active) with SK-MEL-28 melanoma.

For the compound `CC1=CC(=C(c2ccc(N)cc2)c2ccc(N)cc2)C=CC1=N`, the growth in the assay on DU-145 prostate is 18.6% (inactive) and 38.3% (inactive); in the assay with K-562 leukemia, 21.1% (inactive) and 24.5% (inactive); in the assay with MALME-3M melanoma, 0.759% (active) and 56.2% (inactive); in the assay on MDA-MB-231 breast it was 6.87% (active) and 21.8% (inactive); with RXF 393 renal it was -12.8% (active) and 62.6% (inactive); in the assay with SF-268 CNS it was 26.1% (inactive) and 29% (inactive). For the same compound, the growth in the assay on SF-295 CNS is -7.28% (active); in the assay with SF-539 CNS, 8.88% (active) and 16.1% (inactive); in the assay with UACC-257 melanoma it was -6.06% (active) and 8.33% (active); in the assay with M14 melanoma it was 27.4% (inactive); with HCT-15 colon, 53.9% (inactive) and 73.4% (inactive); with HT29 colon it was 6.75% (active) and 10.4% (inactive). In addition, the growth was -1.98% (active) and 23.7% (inactive) in the assay with SNB-75 CNS; 17.9% (inactive) and 21.6% (inactive) with SNB-19 CNS; 17.4% (inactive) and 10.6% (inactive) with U251 CNS; 9.47% (active) and 18.5% (inactive) with PC-3 prostate; -37.3% (active) and -25.8% (active) in the assay with SK-MEL-5 melanoma; -20.2% (active) and 22.6% (inactive) with UACC-62 melanoma (10 µM). Moreover, the growth in the assay with LOX IMVI melanoma is 7.6% (active) and 22.4% (inactive); with SK-MEL-28 melanoma, 28.8% (inactive) and 45.9% (inactive).

Regarding `C=C1C(=O)OC2CC1C(OC(C)=O)C/C(C)=C/CC/C(C)=C\CCC2(C)O` (configuration not stated), the growth with DU-145 prostate was -5% (active); in the assay on K-562 leukemia, -40% (active); with MALME-3M melanoma it was 18.6% (inactive); in the assay on MDA-MB-231 breast, 20.3% (inactive); in the assay with RXF 393 renal it was 13.1% (inactive); in the assay with SF-268 CNS it was 27.1% (inactive). In addition, the growth with SF-295 CNS was 106% (inactive); in the assay on SF-539 CNS, 11.2% (inactive); with UACC-257 melanoma, 58.2% (inactive); in the assay with M14 melanoma, 16.4% (inactive); in the assay with HCT-15 colon it was -80.1% (active); with HT29 colon it was -45.1% (active). In addition, the growth in the assay on SNB-75 CNS is 19.8% (inactive); in the assay with SNB-19 CNS, 51.6% (inactive); in the assay on U251 CNS, 33.3% (inactive); in the assay on PC-3 prostate, 18.3% (inactive); with SK-MEL-5 melanoma, 55.8% (inactive); with UACC-62 melanoma (10 µM) it was 44.5% (inactive). Further, the growth in the assay with UACC-62 melanoma (100 µM) was -94.6% (active); in the assay with LOX IMVI melanoma it was 6.22% (active).

For `Cc1cc(N(CCOS(C)(=O)=O)CCOS(C)(=O)=O)ccc1C=Nc1ccc(-c2nc(Cc3ccccc3)sc2C)cc1`, the growth is 11.8% (inactive) with DU-145 prostate; 21.7% (inactive) with K-562 leukemia; 58% (inactive) with MALME-3M melanoma; 77.2% (inactive) in the assay on MDA-MB-231 breast; 45.9% (inactive) in the assay on RXF 393 renal; 39.4% (inactive) with SF-268 CNS. Further, the growth was 12.6% (inactive) in the assay on SF-295 CNS; 15% (inactive) with SF-539 CNS; 6.01% (active) in the assay with UACC-257 melanoma; 25.8% (inactive) in the assay with M14 melanoma; 55% (inactive) with HCT-15 colon; 46.2% (inactive) in the assay on HT29 colon. Further, the growth was -1.26% (active) with SNB-75 CNS; 39.5% (inactive) in the assay on SNB-19 CNS; 43.2% (inactive) with U251 CNS; 55% (inactive) in the assay on PC-3 prostate; 45.2% (inactive) in the assay with SK-MEL-5 melanoma; 37.8% (inactive) with UACC-62 melanoma (10 µM). The growth in the assay with LOX IMVI melanoma was 34.9% (inactive).
